Source: PubChem
Compounds with a hit are over-represented: about 1.2% of the library has one in this group of screens.
hERG WT inh: KCNH2 (human, wildtype) channel inhibition | Q12809 | U2OS, BacMam KCNH2, thallium flux FluxOr; stronger effect = lower value | activity change, % at 1.84 µM | 340,000 tested, 0.37% active | AID 720551;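 active = maximum activity change below -70%; inconclusive = maximum activity change between -70% and -50%; inactive = maximum activity change above -50%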
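U2OS cells transduced with wild-type KCNH2 virus are loaded with FluxOr dye for 45 min, and thallium flux is measured in kinetic reads before and after stimulation buffer. Rate constants are normalized to DMSO controls.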
ASM inhibitor: blocks human secretory acid sphingomyelinase | P17405 | placental ASM, HMU-PC fluorogenic substrate, 60 min | Potency, µM (series often up to 57.5 µM), usual class: inhibitors | 340,000 tested, 0.006% active | AID 504937
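Human placenta-derived ASM enzyme was preincubated with compound for 10 minutes at room temperature, then given fluorogenic substrate HMU-PC0 (9 uM final) for 60 minutes at 37 °C; a pH 10 stop preceded fluorescence reading at Ex 386/Em 447 nm.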
mIDH1 inhibitor: inhibitors of human mutant IDH1 R132H; 390,000 tested, 0.093% active; IDH1-R132H enzyme, NADPH consumption, diaphorase/resazurin fluorescence; O75874; Potency, µM (titrated, usually from 76.6 µM), usual class: inhibitors; note: nearly all actives have a fitted effect of over 65% in size
Target sequence (O75874 whole entry R132H, stated change not applied): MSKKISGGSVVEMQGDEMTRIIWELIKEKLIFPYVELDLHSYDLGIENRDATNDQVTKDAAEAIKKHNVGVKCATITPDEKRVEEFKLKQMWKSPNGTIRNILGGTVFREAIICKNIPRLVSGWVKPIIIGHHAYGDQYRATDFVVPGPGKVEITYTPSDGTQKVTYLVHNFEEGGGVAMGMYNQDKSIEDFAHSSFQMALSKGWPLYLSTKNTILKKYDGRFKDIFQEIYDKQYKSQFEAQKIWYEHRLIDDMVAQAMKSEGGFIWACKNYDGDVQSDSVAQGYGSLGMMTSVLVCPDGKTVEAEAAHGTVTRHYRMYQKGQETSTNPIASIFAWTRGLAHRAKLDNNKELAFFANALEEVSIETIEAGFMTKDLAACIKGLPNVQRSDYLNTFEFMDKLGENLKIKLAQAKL
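IDH1-R132H (0.5 ug/mL dispensed) in pH 7.5 Tris buffer was preincubated 30 min with compound, then given a substrate mix of 0.016 mM NADPH and 2 mM alpha-KG for 80 min at room temperature; remaining NADPH was read by diaphorase/resazurin fluorescence.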
KCNH2 3.1 inh: inhibitors of human KCNH2 3.1 potassium channel isoform. U2OS KCNH2 3.1, thallium flux FluxOr; stronger effect = lower value. AID 720553. activity change, % (tested at about 1.8 µM). 340,000 tested, 0.95% active;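 active = maximum activity change below -70%; inconclusive = maximum activity change from -70% to -50%; inactive = maximum activity change above -50%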;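 note: thallium influx rate constant from kinetic fluorescence after stimulation buffer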
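Kinetic fluorescence (2 min after stimulation buffer) measures Tl+ influx through KCNH2 3.1 expressed by viral transduction in U2OS cells; the rate constant is normalized against DMSO controls serving as positive and negative references.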
Anesthetic bind: binds horse apoferritin like a general anesthetic; apoferritin/1-aminoanthracene competitive binding, fluorescence; P02791; Potency, µM (top dose mostly 77.5 µM), hits mostly inhibitors; 350,000 tested, 0.074% active; note: nearly all actives have a fitted effect of over 20% in size
Target sequence (P02791 2-175 limits assumed): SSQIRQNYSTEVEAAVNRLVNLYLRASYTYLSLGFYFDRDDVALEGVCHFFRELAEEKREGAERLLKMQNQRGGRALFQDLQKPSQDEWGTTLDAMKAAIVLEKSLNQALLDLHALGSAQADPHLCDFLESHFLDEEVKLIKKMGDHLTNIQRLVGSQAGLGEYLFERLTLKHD
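Probe: 1-aminoanthracene (50% saturated, PBS). Protein: horse-spleen apoferritin, 10 uM. Incubation: 10 min, room temperature. Detection: 380 nm excitation, 535 nm emission. Analysis: normalized response, four-parameter Hill.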
Hits are given with their value; i = inactive; ? = inconclusive; nt = not tested or not shown; [ ] = another dose, or the depositor's remark. Unless noted, calls come from the whole dose curve; as a rule, active = well fitted inhibition curve with a large enough effect; inconclusive = small, poorly fitted or top-dose-only effect; inactive = no such curve, though single readings can be large or run the other way.

SMILES	hERG WT inh	ASM inhibitor	mIDH1 inhibitor	KCNH2 3.1 inh	Anesthetic bind
CC(CCc1ccc(O)cc1)NCc1ccc(Br)cc1 (centres undefined)	i	i	i	-88	i
CCCN(CCC)C(=O)Cn1c(=O)n(-c2ccc(CC)cc2)c(=O)c2c3c(sc21)CCC3	nt	nt	i	nt	i
Cc1ccc(-c2cc(C(=O)NCCc3ccc(S(N)(=O)=O)cc3)c3ccccc3n2)cc1	i	i	i	i	i
c1ccc2c(c1)nc(NCc1ccc3c(c1)OCO3)n2CCN1CCOCC1	i	i	i	i	i
Cc1ccc(Sc2cc(C(=O)NCCN(C)C)c3ccccc3n2)cc1	i	i	i	-96.1	i
O=C(Nc1ccc(F)cc1)c1sc2cc(C(F)(F)F)cnc2c1-c1cccs1	i	i	i	i	i
O=C(CNC(=S)N(CCCN1CCOCC1)Cc1cccs1)N1CCCCCC1	-148	i	i	-181	i
COc1ccc(Cn2ccnc2SCC(=O)NC2CCCC2)cc1	i	i	i	i	35.5µM
CCC(C)(C)NC(=O)Nc1cc(Cl)ccc1OC	i	i	i	-80.9	i
Cc1nc2ccc(F)cc2cc1C(=O)Nc1ccc(Cl)c(Cl)c1	-130.0	i	i	i	i
Cc1cccc(OCCCC(=O)Nc2nnc(C3CCCO3)s2)c1C (centres undefined)	i	i	i	i	i
CCCN1CCC(=O)N([C@H](CSc2ccc(OC)cc2)c2ccccc2)CC1	i	i	i	-93	i
O=C(c1cc2ccccc2oc1=O)N1CCN(c2ccc(Cl)cc2)CC1	nt	nt	i	nt	i
Cc1ccc(Nc2nc(Cl)nc(NC3CCCCC3)n2)cc1	i	i	i	-93.1	i
CCc1ccc(C2c3c(-c4ccccc4O)n[nH]c3C(=O)N2Cc2cccnc2)cc1 (centres undefined)	nt	nt	?	nt	i
Cc1nc(NC(=O)CSc2nnc(C3CC3)n2C)sc1C	-254	i	i	i	i
Cc1cc(-n2c(C)nc3ccccc3c2=O)ccc1NC(=O)c1cccc([N+](=O)[O-])c1	nt	nt	i	nt	i
Cc1ccn2c(NCc3ccc4c(c3)OCO4)c(-c3ccc(O)cc3)nc2c1	i	i	i	-75	i
C/C1=C/CC(C)(C)/C=C/C/C(C)=C/CC1	nt	nt	nt	nt	i
O=c1ccc(-c2ccccc2)nn1Cc1ccc(Cl)cc1	i	i	i	i	nt
CC(C)CCNC(=O)C(=O)Nc1c2c(nn1-c1ccc(Cl)cc1)CSC2	nt	nt	i	nt	i
COc1ccc(CCNC(=O)c2cc(Nc3cc(C)cc(C)c3)nc3ccccc23)cc1OC	nt	nt	i	nt	i
Cc1ccc(NC(=O)NCC2CCN(Cc3cccc(Cl)c3)CC2)cc1Cl	i	i	i	?	i
CC(C)(C)c1ccc(OCc2ccc(C(=O)N/N=C/c3ccc([N+](=O)[O-])cc3)o2)cc1	i	i	i	-80	i
CC[C@H](C)[C@H](NC(=O)[C@H](C)NC(=O)CNC(=O)[C@H](CCCN=C(N)N)NC(=O)[C@H](C)NC(=O)[C@H](CC(C)C)NC(=O)[C@H](CCC(=O)O)NC(=O)[C@H](CC(C)C)NC(=O)[C@H](C)NC(=O)[C@@H](N)CCC(=O)O)C(=O)N[C@@H](Cc1ccccc1)C(=O)N[C@@H](CCC(N)=O)C(=O)N[C@@H](C)C(=O)O	nt	nt	nt	nt	i
SMILES	hERG WT inh	ASM inhibitor	mIDH1 inhibitor	KCNH2 3.1 inh	Anesthetic bind
COc1ccc(C(=O)N2CCN(C3CCCCC3)CC2)cc1OC	i	i	i	-75	i
COc1cc(C2c3c(-c4cc(C)ccc4O)n[nH]c3C(=O)N2Cc2ccco2)cc(OC)c1OC (centres undefined)	nt	nt	i	nt	i
Cc1ccc(NC(=O)c2sc3ncnc(N4CCN(c5ccccn5)CC4)c3c2C)c(C)c1	-73	i	i	-114	i
CCN(CC)S(=O)(=O)c1ccc2c(c1)N(CC(=O)Nc1ccc(OC)cc1)C(=O)CS2	nt	nt	i	nt	i
CN1CCN(C(=O)c2cnn(-c3ccccc3)c2NC(=O)c2ccc(Br)cc2)CC1	-79	i	i	-76	nt
Cc1ccccc1OCc1ccc(-c2nc(C#N)c(N3CCC(C(N)=O)CC3)o2)o1	nt	nt	i	nt	i
CC(C)NC(=O)CSc1nc2ccccc2c(=O)n1Cc1ccc(C(=O)NC(C)C)cc1	nt	nt	i	nt	i
CCc1ccc(NC(=O)NCC2CCN(Cc3cccc(Cl)c3)CC2)cc1	i	i	i	-91	i
Cc1ccc(C)c(N2CCN(C(=O)c3ccc4c(=O)n(CCc5ccccc5)c(=O)[nH]c4c3)CC2)c1	nt	nt	i	nt	i
S=c1nc(SCc2ccccc2)[nH]c2ccccc12	?	i	i	-128.1	?
COc1ccc(NC(=O)CC2Oc3ccc(C)cc3NC2=O)cc1Cl (centres undefined)	nt	nt	i	nt	i
CCOc1ccccc1NC(=O)C(c1ccccc1)N1CCN(CC(=O)N2CCOCC2)CC1 (centres undefined)	i	i	i	-83	nt
COc1cccc(NC(=O)COC(=O)c2c(NC(C)=O)sc(C)c2C)c1	-72.8	i	i	i	nt
O=C(CS(=O)CC(=O)N(c1cccc(F)c1)C(C(=O)NC1CCCCC1)c1ccco1)Nc1ccc(F)cc1 (centres undefined)	i	i	i	i	i
O=C(CSc1nc2ccsc2c(=O)n1Cc1ccc(F)cc1)NCc1ccc(Cl)cc1	nt	nt	i	nt	i
CCOC(=O)Cn1nnc(-c2ccc([N+](=O)[O-])cc2)n1	i	i	i	?	i
CCCCNc1c2c3c(cccc3n(C)c1=O)C(=O)c1ccccc1-2	i	i	i	i	i
Cc1cccn2c(=O)c(C(=O)NCc3ccccc3Cl)c(O)nc12	nt	nt	i	nt	i
Cc1ccc(NC(=O)C2CCN(C(=O)c3ccco3)CC2)cc1	i	i	i	-85.4	i
N#CCNC(=O)c1nn2c(C(F)(F)F)cc(-c3ccccc3)nc2c1Br	i	i	i	i	i
Cc1cc(NC(=O)Cn2nnc3sc4c(c3c2=O)CCC(C(C)(C)C)C4)no1 (centres undefined)	i	i	i	i	13µM
CCOc1ccc(-n2c(-c3ccc(OC)cc3)c[n+]3c2CCCCC3)cc1	i	i	i	i	i
O=C(NCCCn1ccnc1)c1cc(-c2ccncc2)nc2ccccc12	i	i	i	?	i
Oc1ccc(Br)cc1/C=N/n1c(-c2ccccc2)n[nH]c1=S	i	i	i	i	i
Fc1cccc(Cc2noc(CN3CCSCC3)n2)c1	i	i	i	i	i
SMILES	hERG WT inh	ASM inhibitor	mIDH1 inhibitor	KCNH2 3.1 inh	Anesthetic bind
CC(C)CC(=O)N1CCN(Cc2ccc3c(c2)OCO3)CC1	-133	i	i	i	i
Cc1cccc(OCCOCCn2c(-c3ccc(Cl)cc3)nc3ccccc3c2=O)c1C	nt	nt	i	nt	i
NNC(=O)CNC(=O)C12CC3CC(CC(C3)C1)C2	i	i	i	i	7.94µM
O=C(CCN1CCCCC1)N1CCc2c([nH]c3ccccc23)C1c1cccnc1 (centres undefined)	?	i	i	-73	nt
Cc1ccc(C)c(NC(=S)NNC(=O)c2csc3c2CCC(C)C3)c1 (centres undefined)	i	i	i	i	28.2µM
O=C(NCc1ccco1)C(c1ccccc1)N(C(=O)Cc1cccs1)c1ccccc1 (centres undefined)	i	i	i	i	i
